51 molecules from PubChem BioAssay AID602340 (Broad Institute, 2012) can be followed below.

About 2,600 (0.79%) of roughly 330,000 compounds were called active. Only a selection was taken, and actives are over-represented in it overall. Values without a mark were called inactive.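 Rule for the calls: active = mean ATP rescue above about 67%, or every replicate alone reaching that limit (limit read from the data, passing the limit was not always enough); inconclusive = no clear call, values can overlap the other calls; inactive = mean under the limit and some replicate under it.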

This assay can be described thus: suppressors of statin myotoxicity in C2C12 myotubes, primary screen, cell-based, single point, plate reader (AID 602340).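 Note: myotubes were challenged with 10 µM simvastatin during compound exposure.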 The conditions noted are these: C2C12 myotubes + simvastatin, ATP luminescence, 48 h; at 7.49 µM; hits give high values; scaled: DMSO 0, geranylgeraniol control 100.
As to `CC1(C)Cc2c(C#N)c(SCc3nc4ccccc4[nH]3)nc(N3CCOCC3)c2CO1`, the rescue of ATP level was -43.7%. As to `C[C@@H]1CN([C@H](C)CO)C(=O)c2cc(C#Cc3ccncc3)cnc2O[C@H]1CN(C)Cc1ccncc1`, the rescue of ATP level is -5.15%. As to `O=C(COC(=O)c1cc(S(=O)(=O)N2CCOCC2)ccc1F)NC1CC1`, the rescue of ATP level was -0.144%. The figure for `CCOC(=O)c1ccn(-c2nc(-c3ccco3)cc(C(F)(F)F)n2)n1` is 122% (active); for `COCC(=O)Nc1ccc2c(c1)OC[C@H](C)N(C(=O)Cc1ccccn1)C[C@H](C)[C@@H](OC)CN(C)C2=O` it is 9.72%; for `COc1ccc(NCCc2ccccn2)cc1` it is -1.75%. As to `Cc1ccccc1S(=O)(=O)Nc1ccc2c(c1)C(=O)N(C)[C@H]1CC[C@@H](CC(=O)O)O[C@H]1CO2`, the rescue of ATP level is 10.2%. As for `C[C@H]1CN([C@@H](C)CO)S(=O)(=O)c2ccc(C#CC3CCCC3)cc2O[C@@H]1CN(C)C(=O)c1cccc(F)c1`, the figure is -41%; as for `O=C(NCC[C@H]1CC[C@H](NS(=O)(=O)c2cccc(F)c2)[C@H](CO)O1)C1CCCCC1`, 0.841%; as for `O=C(Cc1ccc(-n2c(=O)c3sccc3n(Cc3ccc(F)cc3)c2=O)cc1)NCc1ccco1`, -0.81%. The figure for `C[C@H]1CN([C@@H](C)CO)C(=O)CCCn2nncc2CO[C@H]1CN(C)Cc1cccc(C(=O)O)c1` is -4.85%; for `CCOC(=O)c1cc2sccc2n1Cc1ccc(C#N)cc1` it is 29.8%; for `COc1ccccc1-c1nnc(SCC(=O)N2CC(C)CC(C)C2)o1` (stereo unspecified) it is 120% (active). As for `O=C(C[C@@H]1CC[C@@H]2[C@H](COC[C@H](O)CN2C(=O)Nc2cccc(Cl)c2)O1)NCCCN1CCOCC1`, the figure is -20.2%; as for `C[C@H]1CN([C@@H](C)CO)C(=O)c2cc(-c3cccc(C(=O)N(C)C)c3)cnc2O[C@H]1CN(C)S(=O)(=O)c1ccccc1`, -7.9%. Take `CO[C@H]1CN(C)C(=O)c2cc(NC(=O)c3ccc4c(c3)OCO4)ccc2OC[C@@H](C)N(CCC(F)(F)F)C[C@H]1C`: the rescue of ATP level was 6.03%.

As for `C/C(=N/NC(=O)c1cc(Cl)ccc1O)C12CC3CC(CC(C3)C1)C2`, the rescue of ATP level is 173% (active). With `COc1ccc2[nH]c(=O)c(CN(CC3CCCO3)C(=O)Nc3ccccc3)cc2c1` (stereo unspecified), the rescue of ATP level is -11.6%. As for `CCCc1ccc(-c2csc(NC(=O)Cc3cccs3)n2)cc1`, the rescue of ATP level is 20.4%. In the case of `Cc1ccc(S(=O)(=O)NCCC(=O)Nc2ccc(C)c(Cl)c2)cc1C`, the rescue of ATP level is 1.52%. As for `COCCn1c(CN2CCC(Cc3ccccc3)CC2)nc2c1c(=O)n(C)c(=O)n2C`, the figure is 70.9% (active). Regarding `C[C@@H]1CN([C@H](C)CO)C(=O)c2cccc(NS(=O)(=O)c3ccc(Cl)cc3)c2O[C@H]1CN(C)C(=O)NC1CCCCC1`, the rescue of ATP level was 36.6%. As for `C[C@@H]1CCCCO[C@@H](CN(C)Cc2ccc(Cl)c(Cl)c2)[C@H](C)CN([C@@H](C)CO)C(=O)c2cc(NS(C)(=O)=O)ccc2O1`, the figure is 98% (active); as for `CC(=O)N1[C@@H]2c3ccc(-c4ccccc4)c(=O)n3C[C@@H]2[C@@H](CO)[C@@H]1C(=O)NCc1ccccc1F`, 5.23%. The figure for `C[C@H]1CN([C@@H](C)CO)C(=O)c2cccc(NC(=O)Nc3ccc(C(F)(F)F)cc3)c2O[C@H]1CN(C)C(=O)NC1CCCCC1` is -25.5%; for `O=C(CSc1nnc(-c2ccccc2O)o1)NC1CCCCC1` it is -6.5%; for `Cc1noc(C)c1NC(=O)N[C@H]1CC[C@H](CC(=O)N2CCCCC2)O[C@@H]1CO` it is 0.234%. Consider `CCOCCCN1C(=O)C2C(C(=O)Nc3ccc(OCC)cc3)C3C=CC2(O3)C1C(=O)NC1CCCCC1` (stereo unspecified), for which the rescue of ATP level is 9.74%. In the case of `Cc1noc(C)c1NC(=O)N(C)C[C@@H]1Oc2ccc(NS(=O)(=O)c3ccc(F)cc3)cc2CC(=O)N([C@@H](C)CO)C[C@H]1C`, the rescue of ATP level was -7.19%. As for `O=C(NCc1ccco1)C1CCCN(S(=O)(=O)c2ccccc2)C1` (stereo unspecified), the figure is 133% (active); as for `Cc1ccc(C(=O)N2CCCC2)c(F)c1F`, 16.3%; as for `O=C(c1cccnc1)N1CC[C@@H]2[C@@H](CO)Nc3ccc(-c4ccccc4)cc3[C@@H]21`, 2.73%. `C[C@H](CO)N1C[C@H](C)[C@H](CN(C)Cc2ccc(C(F)(F)F)cc2)Oc2ccc(NC(=O)CCCCCC(=O)Nc3ccccc3N)cc2CC1=O`: the rescue of ATP level is 183% (active). In the case of `C[C@H](NC(=O)C[C@@H]1CC[C@@H](NC(=O)Cc2ccccn2)[C@@H](CO)O1)c1ccccc1`, the rescue of ATP level is 1.25%.

With `Nc1ccc(C(=O)OCC(=O)NC2CCCc3ccccc32)cc1[N+](=O)[O-]` (stereo unspecified), the rescue of ATP level is 150% (active).

In the case of `C[C@@H]1CN([C@@H](C)CO)C(=O)Cc2cc(NS(=O)(=O)c3ccc(Cl)cc3)ccc2O[C@H]1CN(C)Cc1ccc(C(F)(F)F)cc1`, the rescue of ATP level was 96.2% (active). For `COc1ccc(S(=O)(=O)Nc2ccc3c(c2)CC(=O)N([C@H](C)CO)C[C@H](C)[C@H](CN(C)Cc2ccc(C(F)(F)F)cc2)O3)cc1`, the rescue of ATP level is 12%.

Regarding `Cn1c(=O)n(C)c2cc(C(=O)Nc3ccc(Br)cc3)ccc21`, the rescue of ATP level was -4.21%. In the case of `O=C(NCC[C@@H]1CC[C@H](NC(=O)C2CCCCC2)[C@@H](CO)O1)Nc1ccc(Cl)cc1`, the rescue of ATP level was -9.47%. Regarding `COc1cccc(C(=O)Nc2ccc3c(c2)OC[C@H](C)N(C(C)=O)C[C@@H](C)[C@@H](OC)CN(C)C3=O)c1`, the rescue of ATP level is 5.61%. Turning to `C[C@@H]1CN([C@H](C)CO)S(=O)(=O)c2ccc(C#C[C@@H](C)O)cc2O[C@H]1CN(C)CC1CC1`, the rescue of ATP level is -38.8%. Consider `CCC(=O)Nc1ccc2nn(-c3ccc(F)cc3)nc2c1`, for which the rescue of ATP level was -5.86%. Regarding `COC(=O)c1cnn2c(C(F)(F)F)cc(-c3ccco3)nc12`, the rescue of ATP level was 0.418%.

`C[C@H]1CN([C@@H](C)CO)C(=O)c2cccc(NC(=O)Nc3ccc(C(F)(F)F)cc3)c2O[C@H]1CN(C)CC1CCCCC1`: the rescue of ATP level is 88.7% (active). Regarding `C[C@@H]1CCCCO[C@@H](CN(C)Cc2ccc(Cl)c(Cl)c2)[C@@H](C)CN([C@@H](C)CO)C(=O)c2cc(NS(C)(=O)=O)ccc2O1`, the rescue of ATP level is -1.95%. On to `CN(C)C(=O)[C@@H]1[C@@H](CO)[C@@H]2Cn3c(ccc(-c4ccccc4F)c3=O)[C@@H]2N1C(=O)C1CC1`, for which the rescue of ATP level is -6.7%. For the molecule `CC(=N\NC(=O)c1cc(Br)ccc1O)/C(=N/O)C(=O)Nc1ccccc1`, the rescue of ATP level was -1.86%.

In the case of `O=C(c1cc(-c2cccs2)on1)N1CCCCC1`, the rescue of ATP level was 36%. Turning to `CCOc1ccccc1C(=O)NC1CC2CCCC(C1)N2Cc1ccccc1` (stereo unspecified), the rescue of ATP level was 97.4% (active).

On to `C[C@@H]1CN([C@@H](C)CO)C(=O)c2cc(C#CCN(C)C)cnc2O[C@H]1CN(C)S(=O)(=O)c1cn(C)cn1`, for which the rescue of ATP level was -11.7%. On to `Cc1noc(C)c1NC(=O)N(C)C[C@H]1Oc2c(NC(=O)c3nc4ccccc4s3)cccc2C(=O)N([C@@H](C)CO)C[C@@H]1C`, for which the rescue of ATP level is -9.27%.
